# This is part of a sample that, as a whole, favours compounds with a hit. Of some 83,000 tested, about 20% had one in any assay.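 Testing used 96-well plates and a 48-hour single-concentration exposure. Example: -40 means 40% of the starting cells died.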 The source made the active and inactive calls. Rule for the calls: active = growth percent below 10; inactive = the rest.
# Test system: HL-60(TB) leukemia
# Assay: NCI-60 one-dose screen, 48 h (100 = growth as untreated, 0 = no growth, -100 = all killed)
# Conditions: 10 µM unless noted
row,Compound,growth
1,N/C(=N\C(N)=N\c1nc2ccccc2s1)c1ccnc(Br)c1,2.51% (active)
2,Cc1ccc(C2CC(c3cccc(Nc4ccncc4)c3)=NN2c2cc(Cl)cc(Cl)c2)cc1 (configuration not stated),14.8% (inactive)
3,COc1ccc2c(c1)c(CC(=O)[Se]C)c(C)n2C(=O)c1ccc(Cl)cc1,-38.9% (active)
4,CCOC(=O)c1cc2c(n1Cc1cc(OC)cc(OC)c1Br)-c1nc(NC(C)=O)sc1CCC2,43.1% (inactive)
5,CC[N+](CCCCCCCCCC[N+](CC)(c1ccccn1)c1ccccn1)(c1ccccn1)c1ccccn1,-50.7% (active)
6,COc1cc(-c2nn(-c3cccc(NC(=O)Nc4cc(C(F)(F)F)cc(C(F)(F)F)c4)c3)cc2-c2ccncc2)ccc1Cl,-20.2% (active)
7,O=C1C=C(O)C(=O)C=C1O,91.2% (inactive)
8,Cc1cc(NCc2cc(Nc3ccnc4cc(Cl)ccc34)ccc2F)nc(N2CCCC2)n1,-59.5% (active)
9,C=CCN1C(=O)[C@]2(SC1=S)[C@H](c1cccc(Cl)c1)CN(C)[C@]21C(=O)NC2C=CC(Cl)=C[C@H]21 (some centres not stated),-39.8% (active)
10,C=C1C(=O)O[C@H]2[C@H]1CC/C(Cn1cc(Cn3ccc4ccccc43)nn1)=C\CC[C@@]1(C)O[C@@H]21,-48.5% (active)
11,S=C(Cc1ccc(-c2ccccc2)cc1)N1CCOCC1,98.9% (inactive)
12,COC(=O)C1(C)COP(=O)(NC23CC4CC(CC(C4)C2)C3)OC1 (configuration not stated),119% (inactive)
13,COC(=O)[C@H](Cc1cn(C)cn1)NC(=O)[C@H](Cc1ccccc1)NC(=O)Nc1cc(C(F)(F)F)cc(C(F)(F)F)c1,-67.9% [100 µM] (active)
14,CC(C)c1ccc(C(=O)Nc2nc3ccc(O)cc3s2)cc1,14.4% (inactive)
15,Nc1ccc(C2=CC(c3ccc(Cl)cc3)N3C=CSC3=N2)cc1 (configuration not stated),-19.3% (active)
16,CCOC(=O)N1C=CC2C=CC1C1C=CC=CC2N1C(=O)OCC (configuration not stated),104% (inactive)
17,CCCn1c(=O)c2c(nc(-c3cccc(OCCCCl)c3)n2C)n(CCC)c1=O,107% (inactive)
18,CCCC(=O)CC(=O)c1ccccc1,112% (inactive)
19,CC(=O)CC(c1ccccc1)c1c(C)[nH]c2ccccc12 (configuration not stated),107% (inactive)
20,CN=S(=O)(OCCCCCOS(=O)(=NC)c1ccc(C)cc1)c1ccc(C)cc1 (configuration not stated),70.7% (inactive)
21,Cc1cc(N2CCCCC2)nc(NCc2cc(Nc3ccnc4cc(Cl)ccc34)ccc2F)n1,-65.7% (active)
22,Cn1cc(-c2csc(-c3cn(C)c4ncccc34)n2)c2cc(F)cnc21,86.4% (inactive)
23,CN(Cc1cc(Br)cc(Br)c1O)Cc1cc(Br)cc(Br)c1O,22.7% (inactive)
24,O=S(=O)(O)c1cc(O)c2c(N=Nc3ccc(Nc4ccccc4)c4c(S(=O)(=O)O)cccc34)cc(S(=O)(=O)O)cc2c1,82.7% (inactive)
25,C=C1C(=O)O[C@H]2[C@H]1CC/C(COC(=O)C(C)c1ccc(CC(C)C)cc1)=C\CC[C@@]1(C)O[C@@H]21 (some centres not stated),-9.46% (active)
26,COc1ccc(/C=N/NC(N)=S)c(OC)n1,93.4% (inactive)
27,CS/C(=C\c1ccc(C(=O)c2ccc(C)cc2)n1C)S(C)=O (configuration not stated),53.6% [100 µM] (inactive)

# Reference: PubChem BioAssay (NCI)
